# Assay outcomes from PubChem.
# Shown are actives, neighbours in structure and some others; about 6.8% of the full set was active somewhere.
# T cruzi growth-1 = T. cruzi proliferation inhibition; inhibition, % at 8.34 µM; 77,000 tested, 5.9% active; T. cruzi beta-gal in NIH3T3, GalScreen luminescence, 90 h; AID 624255;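 active = mean inhibition above about 93%, with at least 55% of replicates each passing it, limit read from the data, passing the limit was not always enough; inconclusive = only one of those two conditions holds; inactive = neither condition holds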
# C diff growth = C. difficile growth inhibition; Clostridium difficile clinical isolate growth, OD600, 24 h; active compounds read low; growth activity, negative = inhibition, % at 16 µg/mL (by protocol); 86,000 tested, 0.25% active;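 active = mean growth activity at or below -80% and every replicate also at or below -80%; inconclusive = mean at or below -80% but some replicate above -80%; inactive = mean growth activity above -80%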
# Pf Dd2 inh = blocks growth of Plasmodium falciparum Dd2 parasites. P. falciparum Dd2 growth, SYBR Green, 72 h; active compounds read low. activity change, % at 10 µM. 94,000 tested, 2.3% active. AID 1159554; in the data active = activity change below about -80%; inconclusive = no clear call, values can overlap the other calls
# T cruzi growth-2 = blocks T. cruzi growth in NIH3T3 host cells | shares compounds with T cruzi growth-1 | T. cruzi beta-gal in NIH3T3, GalScreen luminescence, 90 h | inhibition, % at 8.35 µM | 5,600 tested, 72% active | AID 651739;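 active = mean replicate inhibition above about 95% and at least 55% of replicates individually reaching it, limit read from the data; inconclusive = only one of the two criteria is met; inactive = neither criterion is met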
# T cruzi growth-3 = inhibitors of T. cruzi proliferation. shares compounds with T cruzi growth-1. T. cruzi beta-gal in NIH3T3, GalScreen luminescence, 90 h. inhibition, % at 2.09 µM. 5,600 tested, 21% active;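 active = mean inhibition above about 95%, with at least 55% of replicates also reaching it, limit read from the data; inconclusive = meets just one of the two conditions; inactive = meets neither condition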
# 3T3 cytotox = NIH/3T3 (mouse) viability loss. NIH/3T3 viability, CellTiter-Glo ATP luminescence, 90 h. cytotoxicity (signal decrease), % at 8.35 µM. 5,600 tested, 14% active. AID 651742. shares compounds with T cruzi growth-1;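 active = mean signal decrease across replicates above about 35% based on untreated-well scatter, with enough replicates individually passing, limit read from the data; inconclusive = no rule stated though some were filed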
# 3T3 cytotox 2 = cytotoxicity in mouse NIH/3T3 fibroblasts; inhibition, % at 24.9 µM; NIH/3T3 viability, CellTiter-Glo ATP luminescence, 90 h; shares compounds with T cruzi growth-1; 5,600 tested, 56% active;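 active = mean loss of cell viability signal at or above a set limit, and enough replicates individually reaching it; inconclusive = meets only the mean limit or only the replicate share; inactive = meets neither condition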
# Hits are given with their value; – = inactive; ? = inconclusive; · = no result given.
SMILES,T cruzi growth-1,C diff growth,Pf Dd2 inh,T cruzi growth-2,T cruzi growth-3,3T3 cytotox,3T3 cytotox 2
O=C(C1CCOCC1)N1C[C@@H]2[C@H](c3ccccc31)[C@@H](CO)N2C(=O)Cc1ccccc1,–,–,–,·,·,·,·
COCC#Cc1ccc2c(c1)O[C@H](CN(C)C(=O)NC(C)C)[C@H](C)CN([C@@H](C)CO)S2(=O)=O,–,–,·,·,·,·,·
COc1ccc(C#Cc2ccc([C@H]3[C@H]4CN(C(=O)Nc5ccccc5)CCCCN4[C@H]3CO)cc2)cc1,119,–,–,108,–,–,–
COc1ccc(CN(C)C[C@@H]2OCCCC[C@H](C)Oc3ccc(NC(=O)Nc4ccc(OC)cc4)cc3C(=O)N([C@H](C)CO)C[C@@H]2C)cc1,99,·,–,104,105,–,104
Cn1cnc(CCNC(=O)C[C@@H]2CC[C@@H]3[C@H](COC[C@@H](O)CN3C(=O)Nc3ccc(C(F)(F)F)cc3)O2)c1,–,–,–,·,·,·,·
O=C(O)C[C@H]1C[C@H]2c3cc(NC(=O)c4ccc5c(c4)OCO5)ccc3O[C@H]2[C@@H](CO)O1,–,–,–,·,·,·,·
O=C(N[C@H]1C=C[C@H](CC(=O)N2CCOCC2)O[C@H]1CO)c1ccccn1,–,–,–,·,·,·,·
CN1C(=O)c2cc(NC(=O)C3CCCCC3)ccc2OC[C@H]2O[C@H](CC(=O)NCc3ccccc3F)CC[C@H]21,–,–,–,·,·,·,·
C[C@H](CO)N1C[C@H](C)[C@H](CN(C)Cc2ccc(Cl)c(Cl)c2)OCCCC[C@H](C)Oc2ccc(NC(=O)Nc3ccc(F)cc3)cc2C1=O,100,·,–,–,108,–,55
COc1ccc(CN(C)C[C@H]2OCCCC[C@@H](C)Oc3ccc(NC(=O)Nc4ccc(OC)cc4)cc3C(=O)N([C@@H](C)CO)C[C@@H]2C)cc1,–,·,–,·,·,·,·
COc1cccc(S(=O)(=O)N2CC3(CN(C(=O)Nc4cccc(F)c4)[C@H](CO)c4[nH]c5cc(OC)ccc5c43)C2)c1,·,–,–,·,·,·,·
Cc1ccccc1S(=O)(=O)N1CC[C@H]2[C@H](CO)Nc3ccc(-c4ccc(C#N)cc4)cc3[C@H]21,115,–,–,107,–,52,69
COc1ccc(S(=O)(=O)Nc2ccc3c(c2)C(=O)N([C@H](C)CO)C[C@H](C)[C@H](CN(C)S(=O)(=O)c2ccc(Cl)cc2)OCCCC[C@H](C)O3)cc1,?,–,–,103,107,–,–
CCc1cnc(N2[C@@H](C#N)[C@@H](c3ccc(C4=CCCCC4)cc3)[C@@H]2CO)s1,99.6,–,–,96.3,–,?,59.7
COc1cccc(CNC(=O)[C@@H]2[C@@H](CO)[C@@H]3Cn4c(ccc(C5=CCCC5)c4=O)[C@@H]3N2CC2CC2)c1,–,–,–,·,·,·,·
CO[C@@H]1CN(C)C(=O)c2ccc(NC(=O)c3cccc(F)c3)cc2OC[C@@H](C)N(CC2CC2)C[C@@H]1C,–,–,–,·,·,·,·
O=C(C[C@H]1CC[C@@H]2[C@H](COC[C@@H](O)CN2Cc2cccc(Cl)c2)O1)NCC1CCCCC1,111,–,·,–,–,–,–
COc1ccc(CN(C)C[C@@H]2OCCCC[C@@H](C)Oc3ccc(NC(=O)Nc4ccc(F)cc4)cc3C(=O)N([C@@H](C)CO)C[C@H]2C)cc1,–,–,–,·,·,·,·
C[C@@H]1CN([C@@H](C)CO)C(=O)Cc2cc(NC(=O)c3ccncc3)ccc2O[C@@H]1CN(C)C(=O)Nc1ccc(C(F)(F)F)cc1,–,–,–,·,·,·,·
CCCNC(=O)C[C@H]1CC[C@@H]2[C@@H](COc3ccc(NC(=O)NCCC)cc3C(=O)N2C)O1,·,–,–,·,·,·,·
O=C(NC1CCCC1)N1CC(=O)N2[C@H](C1)[C@H](c1ccc(-c3cccc(F)c3)cc1)[C@@H]2CO,·,–,–,·,·,·,·
C[C@H](CO)N1C[C@H](C)[C@H](CN(C)CC2CCCCC2)OCCCC[C@H](C)Oc2ccc(NC(=O)Nc3ccc(C(F)(F)F)cc3)cc2C1=O,95,-82,–,–,106,120,105
O=C(C[C@@H]1CC[C@@H]2[C@H](COC[C@@H](O)CN2S(=O)(=O)c2ccc(F)cc2)O1)NCc1ccc(Cl)c(Cl)c1,–,–,–,·,·,·,·
C[C@H]1CN([C@@H](C)CO)C(=O)Cc2cc(NC(=O)CCCCCC(=O)Nc3ccccc3N)ccc2O[C@@H]1CN(C)S(C)(=O)=O,–,–,–,·,·,·,·
CCN(C[C@H]1[C@H](c2ccc(-c3cccnc3)cc2)[C@@H](CO)N1C(C)=O)C(C)=O,–,–,–,·,·,·,·
SMILES,T cruzi growth-1,C diff growth,Pf Dd2 inh,T cruzi growth-2,T cruzi growth-3,3T3 cytotox,3T3 cytotox 2
C[C@@H]1CN([C@@H](C)CO)S(=O)(=O)c2ccc(C#CC3CC3)cc2O[C@@H]1CN(C)CC1CCOCC1,–,–,–,·,·,·,·
COc1ccc2c3c(n(C)c2c1)[C@H](CO)N(Cc1ccncc1)CC31CN(C(=O)NC(C)C)C1,·,–,–,·,·,·,·
COc1ccc(S(=O)(=O)N(C)C[C@H]2OCCCC[C@H](C)Oc3ccc(NC(=O)Cc4ccccc4)cc3C(=O)N([C@@H](C)CO)C[C@H]2C)cc1,–,–,?,·,·,·,·
COc1ccc2c3c([nH]c2c1)[C@@H](CO)N(C(=O)CN(C)C)CC31CN(Cc2ccccc2)C1,·,–,–,·,·,·,·
CCCC#Cc1ccc([C@H]2[C@H](CO)N3CCCCN(CC4CC4)C[C@@H]23)cc1,98,–,–,109,–,?,105
C[C@H]1CCCCO[C@@H](CN(C)S(=O)(=O)c2ccc(Cl)cc2)[C@@H](C)CN([C@@H](C)CO)C(=O)c2cc(NC(=O)NC3CCCCC3)ccc2O1,–,–,·,·,·,·,·
CC(C)C#Cc1ccc2c(c1)O[C@@H](CN(C)Cc1ccccc1)[C@H](C)CN([C@@H](C)CO)S2(=O)=O,–,–,–,·,·,·,·
C[C@@H]1CN([C@H](C)CO)C(=O)c2cccc(NC(=O)NC3CCCCC3)c2O[C@H]1CN(C)Cc1ccc(C(=O)O)cc1,–,–,–,·,·,·,·
C[C@@H]1CN([C@@H](C)CO)C(=O)Cc2cc(NC(=O)CCC(F)(F)F)ccc2O[C@H]1CN(C)Cc1ccccc1,–,–,–,·,·,·,·
CCCC#Cc1ccc2c(c1)O[C@@H](CN(C)Cc1cncnc1)[C@@H](C)CN([C@H](C)CO)S2(=O)=O,–,–,–,·,·,·,·
O=C(NC1CCCC1)N1CCCCN2[C@H](C1)[C@H](c1ccc(-c3cncnc3)cc1)[C@@H]2CO,?,–,–,107,–,–,–
O=C(O)C[C@H]1C[C@@H]2c3cc(NC(=O)NC4CCCC4)ccc3O[C@@H]2[C@H](CO)O1,–,·,–,·,·,·,·
CCC(=O)N(C)C[C@@H]1Oc2cc(C#CCC(C)C)ccc2S(=O)(=O)N([C@@H](C)CO)C[C@@H]1C,–,–,–,·,·,·,·
C[C@@H]1CN([C@H](C)CO)S(=O)(=O)c2ccc(C#CC3CC3)cc2O[C@@H]1CN(C)Cc1cccc(F)c1,·,–,–,·,·,·,·
COc1ccc(S(=O)(=O)N(C)C[C@@H]2Oc3cc(C#CC4CCCC4)ccc3S(=O)(=O)N([C@@H](C)CO)C[C@H]2C)cc1,–,–,–,·,·,·,·
CCCNC(=O)N1CC2(C1)[C@H](c1ccccc1)[C@H](CO)N2C(=O)C1CC1,·,–,–,·,·,·,·
